# Results filed as inconclusive are left out. Activity calls are given as the source filed them. How the source made its calls: active means hit-call score of the fitted dose curve at least 0.9, where 1 is the maximum; inconclusive means response in the unintended direction; inactive means score below 0.9.
# Read-out: HMG-CoA synthase (HMGCS2), HMGCS2 (gene 3158)
# Assay: CLD_HMGCS2_6hr: CellzDirect (CLD) Gene Expression Assay for HMG-CoA synthase (HMGCS2) at 6 hours (AID 2283682);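 further: actives raise HMGCS2 transcript above the 0.2% DMSO vehicle baseline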
# Protocol: CLD_6hr is a cell-based, multiplexed-readout assay that uses hepatocyte, a human liver primary cell, with measurements taken at 6 hours after chemical dosing in a 96-well plate.CLD_HMGCS2_6hr is one of 16 assay component(s) measured or calculated from the CLD_6hr assay. It is designed to make measurements of mRNA induction, a form of inducible reporter, as detected with chemiluminescence signals by Quantitative Nuclease Protection Assay (qNPA) technology.Data from the assay component CLD_HMGCS2_6hr was analyzed at the endpoint, CLD_HMGCS2_6hr, in the positive analysis fitting direction relative to DMSO as the negative control and baseline of activity. Using a type of inducible reporter, gain-of-signal activity can be used to understand changes in the reporter gene as they relate to the gene HMGCS2. Furthermore, this assay endpoint can be referred to as a primary readout. To generalize the intended target to other relatable targets, this assay endpoint is annotated to the lyase intended target family, where subfamily is HMG-CoA synthase.
# Human hepatocyte cultures were treated daily for two consecutive days with fresh dosing solutions containing appropriate concentrations of the 320 ToxCast chemicals (chemical identities were blinded to CellzDirect and other ToxCast collaborators), vehicle control (0.2% DMSO), and positive control inducers as summarized in Table 1. Due to the large number of treatment groups and chemicals examined, the ToxCast chemicals were divided into two groups (spanning two independent cultures of hepatocytes from separate donor preparations (Hu778: ToxCast plates 1 and 2; Hu776: ToxCast plates 3 and 4). Each preparation of human hepatocyte cultures was treated with respective vehicle control, medium only control, set of six positive controls/reference chemicals for the five hepatic receptor pathways, and a subset of eight of the ToxCast chemicals (indoxacarb, pyrithiobac-sodium, norflurazon, cyhalofop-butyl, methomyl, thiram, acetochlor, and propiconazole). These replicate data, coupled with internal replicates designed within the blinded ToxCast chemical library, provided additional data to evaluate interindividual differences between hepatocyte preparations and their potential impact on chemical profiles.Cell morphology and integrity were evaluated using phase-contrast microscopy as an indicator of hepatocyte cell health (Tyson & Green, 1987). Cultures for each treatment group (i.e., media, vehicle [0.2% DMSO], positive control inducers [multiple concentrations], and the ToxCast chemicals [multiple concentrations]) were observed and cell morphology was assessed relative to vehicle control cultures at each harvest time point (0, 6, 24, or 48 h). […] Images were evaluated at the conclusion of the study to assess changes in cell integrity and account for the effects of chemical exposure on uncharacteristic changes in concentration-dependent gene expression profiles. The results from these determinations of apparent cytotoxicity were annotated (yes/no) alongside the corresponding qNPA data for reference.At the conclusion of each treatment period, hepatocyte cultures (96-well) were washed with 1 volume of HBSS, lysed by addition of 25 ul ArrayPlate lysis buffer (HTG, Tucson, AZ), and 70 ul/well of Denaturation Oil, denatured by incubation at 95C for 10 min, and frozen at approximately -70C until analysis by nuclease protection assay (qNPA) (Roberts et al., 2007). For qNPA analysis, cell lysates were thawed at 50C for approximately 30 min, qNPA probes were added, and samples were incubated at 95C for 10 min to begin the detection process by denaturing the target RNA, dissociating the duplexes and secondary structure hybridization. At the conclusion of the hybridization period, S1 nuclease reagent was added to each sample to digest all nonprotected nucleotides at 50C for 60-90 min. […]
Structure (SMILES),outcome,AC50
O=C(O)CCCOc1ccc(Cl)cc1Cl,inactive,
CCN(CC)C(=O)SCc1ccc(Cl)cc1,inactive,
CNC(=O)/C=C(\C)OP(=O)(OC)OC,inactive,
CNC(=O)Oc1ccccc1OC(C)C,inactive,
CC(C)(C)C(O)C(Oc1ccc(Cl)cc1)n1cncn1 (centres undefined),inactive,
OCCOc1ccccc1,inactive,
Oc1ccc(Cl)cc1Cc1ccccc1,inactive,
O=C(Nc1ccccc1)Nc1cnns1,inactive,
O=S(=O)(O)C(F)(F)C(F)(F)C(F)(F)C(F)(F)C(F)(F)C(F)(F)C(F)(F)C(F)(F)F,,3.97 µM (active)
CC1(c2ccc(Oc3ccccc3)cc2)OC(=O)N(Nc2ccccc2)C1=O (centres undefined),inactive,
[2H]C1([2H])[n+]2ccccc2-c2cccc[n+]2C1([2H])[2H],inactive,
O=C1c2ccccc2C(=O)N1SC(Cl)(Cl)Cl,inactive,
CCOCN(C(=O)CCl)c1c(C)cccc1CC,inactive,
CCOc1nc(NC)nc(NC(=O)NS(=O)(=O)c2ccccc2C(=O)OC)n1,inactive,
Oc1cc(Cl)ccc1Oc1ccc(Cl)cc1Cl,inactive,
Cc1[nH]c(=O)n(C(C)(C)C)c(=O)c1Cl,inactive,
CNC(=O)CSP(=S)(OC)OC,inactive,

Structure (SMILES),outcome,AC50
COP(=O)(OC)OC=C(Cl)Cl,inactive,
CC[C@H](C)[C@H]1O[C@]2(C=C[C@@H]1C)C[C@@H]1C[C@@H](C/C=C(\C)[C@@H](O[C@H]3C[C@H](OC)[C@@H](O[C@H]4C[C@H](OC)[C@@H](O)[C@H](C)O4)[C@H](C)O3)[C@@H](C)/C=C/C=C3\CO[C@@H]4[C@H](O)C(C)=C[C@@H](C(=O)O1)[C@]34O)O2 (tested in a mixture with another compound),inactive,
O=S1OCC2C(CO1)C1(Cl)C(Cl)=C(Cl)C2(Cl)C1(Cl)Cl (centres undefined),inactive,
CCCN(CCOc1c(Cl)cc(Cl)cc1Cl)C(=O)n1ccnc1,inactive,
CNC(=O)Oc1cccc(N=CN(C)C)c1,inactive,
Cc1cc(C)nc(NC(=O)NS(=O)(=O)c2ccccc2C(=O)OC2COC2)n1,inactive,
COC(=O)c1ccccc1CS(=O)(=O)NC(=O)Nc1nc(OC)cc(OC)n1,inactive,
O=C(O)COc1ccc(Cl)cc1Cl,inactive,
O=[N+]([O-])/N=C1\NCCN1Cc1ccc(Cl)nc1,inactive,
Clc1ccccc1-c1nnc(-c2ccccc2Cl)nn1,inactive,
CCc1ccc(C(=O)NN(C(=O)c2cc(C)cc(C)c2)C(C)(C)C)cc1,inactive,
CCS(=O)(=O)c1cccnc1S(=O)(=O)NC(=O)Nc1nc(OC)cc(OC)n1,inactive,
N#CN,inactive,
O=C(O)C(F)(F)C(F)(F)C(F)(F)C(F)(F)C(F)(F)C(F)(F)C(F)(F)F,inactive,
COC(=O)c1ccccc1S(=O)(=O)NC(=O)Nc1nc(C)nc(OC)n1,,0.0117 µM (active)
COc1cc(OC)nc(NC(=O)NS(=O)(=O)c2cc(NC=O)ccc2C(=O)N(C)C)n1,inactive,
CCC(C)Nc1c([N+](=O)[O-])cc(C(C)(C)C)cc1[N+](=O)[O-] (centres undefined),inactive,
